Data on six compounds can be found in PubChem BioAssay.

For experiment [1], the system named is Human papillomavirus type 1a protein E7 (residues 44-93). Kind of experiment: small molecules binding HPV E7 44-93 – biochemical, small-molecule microarray, residues 44-93, 635 nm fluorescence, primary screen (AID 1108).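 Further: E7 fragment applied at 1 µg/mL in TBST for 1 h at 4 C; score combines spot fluorescence with its signal to noise ratio.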 The conditions noted are these: fluorescence 635 nm, higher = more signal.
Experiment [2] is described as follows: hepatitis C replication reporter changes, two-sided – Huh7 cells, luciferase reporter, HCV replication inhibitor project, primary screen (AID 1109).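 Further: huh7 hepatoma cells harbouring a luciferase neomycin HCV replicon reporter; luciferase luminescence as measure of HCV replicon replication; test concentration not given here.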 The conditions noted are these: Huh7 HCV replicon luciferase reporter, 48 h; higher = more signal.
The target in experiment [3] is Left-right determination factor 2 (Homo sapiens) (UniProt O00292). As to the kind of experiment: small molecules binding LEFTY2 protein – biochemical, small-molecule microarray, 635 nm fluorescence scan, primary screen (AID 1110). Particulars: higher = more signal.
The target in experiment [4] is Calmodulin-1 (Homo sapiens) (UniProt P0DP23). As to the kind of experiment: small molecules binding calmodulin-1 with EGTA – biochemical, small-molecule microarray, Cy5-labelled CALM1, profiling panel (AID 1111).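 Further: labelled calmodulin applied in Tris saline Tween buffer holding calcium plus EGTA and DTT.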 The conditions noted are these: Cy5-CALM1 binding fluorescence, higher = more signal.
Experiment [5] has the same target. As to the kind of experiment: small molecules binding Ca-loaded calmodulin-1 – biochemical, small-molecule microarray, Cy5-labelled CALM1, plus calcium, artefact control for SMM control-protein annotation, profiling panel (AID 1112).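 Further: score merges spot fluorescence with signal to noise from triplicate slides.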 The conditions noted are these: Cy5-CALM1 binding fluorescence, higher = more signal.
Experiment [6] in a line: probe aWnt5a binding to arrayed compounds – biochemical, biotinylated probe, 635/667 nm fluorescence, primary screen (AID 1113).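 Further: score merges 667 nm fluorescence intensity with signal-to-noise per printed feature.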 Particulars: small-molecule microarray, higher = more signal.
A short description of experiment [7]: probe aShh binding to arrayed compounds – biochemical, biotinylated probe, 635/667 nm fluorescence, primary screen (AID 1114).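 Further: probe is biotin-labelled aShh protein from a stem cell growth factor screen; measures binding of labelled protein to compounds printed on the slide; score merges feature fluorescence at 667 nm with signal-to-noise.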 Particulars: small-molecule microarray, higher = more signal.
Experiment [8] is described as follows: probe aNog binding to arrayed compounds – biochemical, biotinylated probe, 635/667 nm fluorescence, primary screen (AID 1115).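 Further: probe is biotinylated aNog protein used at 0.15 µg/mL for 1 h at 4 C; z-score combines 667 nm fluorescence of each spot with its signal to noise.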 The conditions noted are these: small-molecule microarray, higher = more signal.
Experiment [9] concerns the target Torsin-1A-interacting protein 1 (Homo sapiens) (UniProt Q5JTV8). Kind of experiment: compound microarray binding of lysate hLAP1 – cell lysate, small-molecule microarray, COS7 lysate, 635/667 nm fluorescence, primary screen (AID 1116). Particulars: 635 nm fluorescence, higher = more signal.
The target of experiment [10] is Alpha-bungarotoxin (Bungarus multicinctus) (UniProt P60615). As to the kind of experiment: compounds binding labelled alpha-BTX control protein – biochemical, small-molecule microarray, Alexa647 label, 635/667 nm fluorescence, artefact control for SMM control protein annotation, profiling panel (AID 1117). The conditions noted are these: alpha-BTX-A647 binding fluorescence, higher = more signal.

A further experiment has as its target Albumin (Bos taurus) (UniProt P02769). As to the kind of experiment: compounds binding labelled BSA control protein – biochemical, small-molecule microarray, Alexa647 label, 635/667 nm fluorescence, artefact control for SMM control protein annotation, profiling panel (AID 1118).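 Further: score merges 667 nm emission intensity and signal-to-noise per printed compound spot.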 Particulars: BSA-A647 binding, fluorescence 635 nm, higher = more signal.
The nature of experiment [11]: probe aXIP binding to arrayed compounds – biochemical, NeuroSMM set, 635/667 nm fluorescence, primary screen (AID 1119).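 Further: probe is the protein aXip251-270 applied at 1 µg/mL to compound-printed slides; binding of probe to printed compounds measured as 667 nm fluorescence plus signal to noise.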 Particulars: small-molecule microarray, higher = more signal, called active from +8 up or from −8 down.
A short description of experiment [12]: probe aNOTCH3 binding on compound microarray – biochemical, small-molecule microarray, 635/667 nm fluorescence, primary screen (AID 1120).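 Further: probe is a biotin-tagged antibody raised against NOTCH3 rather than NOTCH3 protein; score merges spot fluorescence near 667 nm with spot signal to noise.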 The conditions noted are these: higher = more signal.
Experiment [13] can be described thus: probe aNOTCH2 binding on compound microarray – biochemical, small-molecule microarray, 635/667 nm fluorescence, primary screen (AID 1121).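 Further: score merges feature fluorescence read at 667 nm with its signal to noise.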 Particulars: higher = more signal.
Experiment [14] addresses Carbonic anhydrase 2 (Homo sapiens) (UniProt P00918). As to the kind of experiment: compounds binding carbonic anhydrase 2 – biochemical, small-molecule microarray, Alexa647-labelled CAII, profiling panel (AID 1122). Particulars: CAII-A647 binding fluorescence, higher = more signal.
Experiment [15] in a line: COS7 lysate on small-molecule microarray, probe aHis, 635 nm (AID 1123).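 Further: z-score combines 667nm fluorescence intensity with signal-to-noise per printed compound spot.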 The conditions noted are these: COS7 cell lysate, fluorescence, higher = more signal.
Experiment [16] is described as follows: probe aLAP1 signal on lysate-treated microarray – cell lysate, small-molecule microarray, COS7 lysate, primary screen (AID 1124).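 Further: lysate comes from COS7 cells expressing LAP1 and is applied at 0.3 µg/mL; score merges spot fluorescence near 667 nm with signal-to-noise over triplicate slides.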 The conditions noted are these: probe aLAP1, fluorescence, higher = more signal.
A further experiment deals with Sam68 (KHDRBS1). As to the kind of experiment: compounds binding KHDRBS1 protein – biochemical, small-molecule microarray, 635 nm fluorescence, primary screen (AID 1125).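 Further: score merges 667 nm channel intensity with signal to noise over triplicate slides.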 The conditions noted are these: higher = more signal.
Experiment [17] has as its system Chordin-like protein 2 (CHRDL2). As to the kind of experiment: compounds binding chordin-like 2 – biochemical, small-molecule microarray, 635 nm fluorescence, primary screen (AID 1126).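 Further: printed compound slides probed with Chrdl2 protein at 4 µg/mL for 1 h at 4 C; score merges 667 nm emission intensity with signal to noise over three replicate slides.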 The conditions noted are these: fluorescence 635 nm, higher = more signal.
In experiment [18] the target is Concanavalin-A (Canavalia ensiformis) (UniProt P02866). Kind of experiment: compounds binding concanavalin A lectin – biochemical, small-molecule microarray, Alexa647 label, 635 nm, artefact control for SMM control protein annotation, primary screen (AID 1127).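 Further: z combines 667 nm emission intensity with signal-to-noise across three replicate slides.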 The conditions noted are these: ConA-A647 binding fluorescence, higher = more signal.

Molecules are shown by their SMILES. Calls of active or inactive are those of the source.

Concanavalin-A (Canavalia ensiformis), sequence (P02866 whole entry, looked up): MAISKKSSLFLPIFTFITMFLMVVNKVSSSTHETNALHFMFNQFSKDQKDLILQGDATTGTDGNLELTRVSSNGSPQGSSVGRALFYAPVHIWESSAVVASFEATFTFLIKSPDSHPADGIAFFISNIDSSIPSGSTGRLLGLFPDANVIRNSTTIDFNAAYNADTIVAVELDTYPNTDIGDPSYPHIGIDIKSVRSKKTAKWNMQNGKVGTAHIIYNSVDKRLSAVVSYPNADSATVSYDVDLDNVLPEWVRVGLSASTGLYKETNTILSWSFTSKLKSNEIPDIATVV
Left-right determination factor 2 (Homo sapiens), sequence (O00292 whole entry, looked up): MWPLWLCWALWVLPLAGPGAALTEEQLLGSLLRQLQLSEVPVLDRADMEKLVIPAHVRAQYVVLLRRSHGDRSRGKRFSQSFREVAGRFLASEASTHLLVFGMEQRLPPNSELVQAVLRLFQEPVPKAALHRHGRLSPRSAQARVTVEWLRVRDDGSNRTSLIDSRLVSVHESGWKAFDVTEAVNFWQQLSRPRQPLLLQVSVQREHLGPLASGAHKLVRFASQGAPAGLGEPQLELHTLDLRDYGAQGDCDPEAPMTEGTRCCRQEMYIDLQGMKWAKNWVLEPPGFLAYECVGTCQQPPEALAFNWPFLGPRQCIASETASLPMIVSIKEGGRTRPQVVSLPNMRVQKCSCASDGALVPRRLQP
Alpha-bungarotoxin (Bungarus multicinctus), sequence (P60615 whole entry, looked up): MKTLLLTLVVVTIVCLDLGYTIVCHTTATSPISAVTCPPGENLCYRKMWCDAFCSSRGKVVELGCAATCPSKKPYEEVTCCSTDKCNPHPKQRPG
Torsin-1A-interacting protein 1 (Homo sapiens), sequence (Q5JTV8 whole entry, looked up): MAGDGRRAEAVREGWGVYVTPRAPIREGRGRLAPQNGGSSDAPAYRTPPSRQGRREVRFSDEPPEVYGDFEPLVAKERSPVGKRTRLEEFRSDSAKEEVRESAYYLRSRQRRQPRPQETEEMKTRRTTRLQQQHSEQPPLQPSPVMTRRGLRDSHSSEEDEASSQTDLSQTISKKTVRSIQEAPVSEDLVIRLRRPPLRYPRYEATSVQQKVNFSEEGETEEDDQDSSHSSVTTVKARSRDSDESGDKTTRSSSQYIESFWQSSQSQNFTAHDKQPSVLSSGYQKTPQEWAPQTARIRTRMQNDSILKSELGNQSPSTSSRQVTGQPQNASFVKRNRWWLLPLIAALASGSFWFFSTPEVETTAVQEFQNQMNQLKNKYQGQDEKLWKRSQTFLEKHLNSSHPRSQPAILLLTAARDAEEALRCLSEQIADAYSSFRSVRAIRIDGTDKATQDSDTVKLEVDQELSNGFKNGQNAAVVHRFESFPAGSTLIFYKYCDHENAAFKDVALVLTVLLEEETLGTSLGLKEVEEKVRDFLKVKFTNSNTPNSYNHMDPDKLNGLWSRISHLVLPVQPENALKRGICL
Albumin (Bos taurus), sequence (P02769 whole entry, looked up): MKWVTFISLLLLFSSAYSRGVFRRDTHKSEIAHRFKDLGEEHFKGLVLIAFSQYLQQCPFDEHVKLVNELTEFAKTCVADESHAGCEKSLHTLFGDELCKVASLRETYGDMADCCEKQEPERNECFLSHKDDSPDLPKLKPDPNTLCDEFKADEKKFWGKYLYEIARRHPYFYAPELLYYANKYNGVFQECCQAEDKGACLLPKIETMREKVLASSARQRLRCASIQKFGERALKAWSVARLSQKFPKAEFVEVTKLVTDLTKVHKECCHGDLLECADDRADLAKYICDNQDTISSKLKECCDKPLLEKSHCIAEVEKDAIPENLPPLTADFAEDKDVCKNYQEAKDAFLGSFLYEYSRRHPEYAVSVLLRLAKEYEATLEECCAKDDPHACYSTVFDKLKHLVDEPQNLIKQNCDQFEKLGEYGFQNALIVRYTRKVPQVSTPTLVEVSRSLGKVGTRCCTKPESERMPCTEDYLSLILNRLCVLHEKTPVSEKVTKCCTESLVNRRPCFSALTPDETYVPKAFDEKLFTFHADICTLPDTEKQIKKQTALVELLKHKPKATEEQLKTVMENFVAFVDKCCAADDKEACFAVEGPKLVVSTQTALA

Regarding `C=CCNC(=O)[C@@H]1[C@H]2C(=O)O[C@H](c3ccccc3)[C@H](c3ccccc3)N2[C@H](c2ccc(OCCO)cc2)[C@@]12C(=O)Nc1ccc(C#Cc3ccc(OC)cc3)cc12`, the composite z-score in [1] came out at 0.14; in experiment [3], 0.849; in [4], 1.63; in [5], 0.0791; in experiment [6] it was 0.0597; in experiment [7] it was 0.366. For the same compound, the composite z-score is 0.201 in experiment [8]; 0.781 in experiment [9]; 2.88 in experiment [10]; 0.77 with Albumin (Bos taurus); 0.102 in experiment [12]; -0.0464 in experiment [13]. The composite z-score in experiment [14] turned out to be 0.331; in experiment [15], 1.14; in experiment [16], 0.606; in the experiment on Sam68 (KHDRBS1), 1.3; in experiment [17], 0.605; in [18], 1.13. The compound further registered a z-score in experiment [2] of -1.87. Besides, in experiment [11], the composite Z-score was 0.883 (inactive).

With `OC([C@@H]1CC(c2ccccc2)=NO1)[C@H]1CC(c2ccccc2)=NO1` (stereo not given in full), the composite z-score in experiment [1] was -0.0304; in [3], 0.176; in [4], -0.181; in experiment [5], -0.416; in [6], 0.0317; in experiment [7], -0.214. In addition, the composite z-score in experiment [8] is -0.234; in [9] it was 0.11; in experiment [10], -0.0544; in the experiment with Albumin (Bos taurus), 0.558; in [12] it was -0.0465; in experiment [13] it was -0.0859. Further, the composite z-score in [14] is -0.11; in [15], -0.262; in [16] it was -0.105; in the experiment on Sam68 (KHDRBS1), -0.285; in [17], 0.191; in experiment [18] it was -0.363. In addition, the z-score in experiment [2] is 0.341. Further, the composite Z-score in experiment [11] was -0.227 (inactive).

Turning to `COC(=O)[C@@]1(Cc2ccc(OC)cc2)[C@H]2c3cc(C(=O)N(C)C)n(Cc4cccc5ccccc45)c3C[C@H]2CN1C(=O)c1ccccc1`, the composite z-score in [1] was 1.48; in [3] it was 0.243; in experiment [4] it was 1.48; in experiment [5] it was 0.94; in experiment [6], 0.346; in [7], 1.33. Further, the composite z-score in [8] was determined as 2.12; in experiment [9], 1.41; in experiment [10], 0.563; in the experiment with Albumin (Bos taurus), 1.02; in experiment [12], 0.726; in experiment [13], 0.624. Further, the composite z-score in experiment [14] is 0.753; in [15] it was 3.03; in experiment [16] it was 0.506; in the experiment on Sam68 (KHDRBS1) it was 0.432; in [17], 0.0735; in [18] it was 0.976. Also, the z-score in [2] is -2.35. In addition, the composite Z-score in experiment [11] was 0.0388 (inactive).

On to `Cc1ccc(S[C@]2(C(=O)NCC(F)(F)F)CC(=O)N(C(C)C)[C@@H]2c2ccc(CO)cc2I)cc1`, for which the composite z-score in experiment [1] was -0.554; in experiment [3], -0.754; in [4], -0.0874; in [5], 0.363; in experiment [6], -0.101; in [7], -0.0192. Besides, the composite z-score is 0.986 in experiment [8]; -0.261 in experiment [9]; -0.472 in experiment [10]; -0.667 with Albumin (Bos taurus); -0.276 in experiment [12]; -0.0557 in [13]. Further, the composite z-score in [14] is 0.742; in [15], 0.506; in experiment [16], 0.106; with Sam68 (KHDRBS1), -0.749; in experiment [17], -0.445; in experiment [18] it was -0.967. This compound also registered a z-score in [2] of -1.76. Also, the composite Z-score in experiment [11] was 0.314 (inactive).

`COc1ccc(C(=O)Nc2ccc(CN3C(=O)[C@@]4(O[C@@H](CCn5cc([C@H](O)c6ccccc6)nn5)[C@H]([Si](C)(C)c5ccc(OC)cc5)[C@H]4C)c4ccccc43)cc2)cc1`: the composite z-score was 1.26 in experiment [1]; -0.553 in experiment [3]; 0.168 in experiment [4]; -0.0823 in experiment [5]; -0.0896 in experiment [6]; -0.0337 in experiment [7]. For the same compound, the composite z-score is 0.103 in [8]; 0.485 in experiment [9]; 0.572 in experiment [10]; 0.0961 with Albumin (Bos taurus); -0.0377 in experiment [12]; -0.124 in experiment [13]. For the same compound, the composite z-score in [14] was 0.563; in experiment [15], 1.39; in experiment [16], 0.0085; in the experiment on Sam68 (KHDRBS1) it was 0.876; in [17], -0.238; in [18] it was 0.399. Also, in [2], the z-score was -4.67. Moreover, the composite Z-score in [11] is 0.611 (inactive).

For the compound `C=C(/C(=C/C[C@@H](OC(C)=O)c1ccc(OCCO)cc1)c1cnc2ccccc2c1)C(C)C`, the composite z-score in experiment [1] is 1.32; in experiment [3], 0.49; in experiment [4] it was -0.196; in experiment [5], -0.541; in experiment [6], -0.091; in [7] it was 0.111. For the same compound, the composite z-score in experiment [8] is 0.0541; in experiment [9] it was 0.113; in experiment [10] it was 0.249; in the experiment with Albumin (Bos taurus), 0.444; in [12], -0.0362; in [13], -0.17. Also, the composite z-score in experiment [14] was 0.425; in experiment [15], 0.387; in experiment [16] it was -0.0638; in the experiment with Sam68 (KHDRBS1), 0.713; in experiment [17], 0.159; in experiment [18] it was 0.806. In experiment [2], the z-score is -1.19. The composite Z-score in experiment [11] is -0.199 (inactive).
